{"source": "PubChem BioAssay AID720519", "about": "(National Center for Advancing Translational Sciences (NCATS), 2013)", "note": "Results filed as inconclusive are left out. Values without a mark were called inactive. Calls of active or inactive are those of the source. Calls come from the whole dose curve; as a rule, active = well fitted activation curve with a large enough effect; inconclusive = small, poorly fitted or top-dose-only effect; inactive = flat fitted curve, though single readings scatter. Potency is the fitted concentration of half-maximal effect.", "data": [{"experiment": "qHTS for Inhibitors of Cell Surface uPA Generation: Confirmatory Assay for Cherry-picked Compounds; for inhibition: 0% is about no effect", "details": "cell surface uPA activity generation, qHTS confirmation; series mostly up to 115 µM; inhibition: at the top concentration", "in_short": "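RAW 264.7 cells at 4000/well, incubated overnight, then treated with compounds. After 24 h at 37 C, viability was read by ATPlite luminescence. An increase in signal indicates blocked uPA-dependent LF entry.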", "units": {"inhibition": "%"}, "values": [{"smiles": "CCSC1=NCCN1S(=O)(=O)c1ccc(Cl)cc1", "inhibition": -2.28}, {"smiles": "O=C(COc1ccccc1F)NCC(c1ccc(F)cc1)N1CCOCC1", "note": "(centres undefined)", "inhibition": -0.649}, {"smiles": "O=[N+]([O-])c1ccc(C[n+]2cccc(O)c2)cc1", "inhibition": -3.62}, {"smiles": "CC1=NN(C(N)=S)C(=O)C1N=Nc1ccccc1C(=O)O", "note": "(centres undefined)", "inhibition": -1.34}, {"smiles": "COc1ccc(C(CNC(=O)C(C)Oc2ccc(Br)cc2)N2CCCC2)cc1", "note": "(centres undefined)", "inhibition": -3.28}, {"smiles": "COc1ccc(NC(=O)c2nn(C)c3c2CS(=O)(=O)c2ccccc2-3)cc1", "inhibition": -1.07}, {"smiles": "O=C(COc1ncnc2sccc12)Nc1cccc(S(=O)(=O)N2CCCC2)c1", "inhibition": -1.13}, {"smiles": "CCCCCOC(=O)Nc1nnc(CCCCC)s1", "inhibition": 2.17}, {"smiles": "Cc1ccc(N2C(=O)c3ccccc3C2(O)c2ccccc2)cc1", "note": "(centres undefined)", "inhibition": -1.52}, {"smiles": "Cc1cnc(CNC(=O)C2CCC(=O)N(CCc3cccc(F)c3)C2)[nH]1", "note": "(centres undefined)", "inhibition": -1.62}, {"smiles": "COc1ccc(N2CC(C(=O)Nc3nnc(SCCC4OCCO4)s3)CC2=O)cc1", "note": "(centres undefined)", "inhibition": -2.33}, {"smiles": "COc1cc2c(OC(C)=O)c3c(c(-c4ccc5c(c4)OCO5)c2cc1OC)C(=O)OC3", "Potency": "2330 nM (active)"}, {"smiles": "O=C(Nn1cnnc1)c1ccc(Cl)cc1", "inhibition": -0.0371}, {"smiles": "CC(C)C(=O)Nc1nnc(SCc2cccc(F)c2)s1", "inhibition": -0.675}, {"smiles": "CC(C)N1CCc2c(sc(NC(=O)Cc3ccccc3)c2C(N)=O)C1", "inhibition": -0.422}, {"smiles": "Cc1ccccc1S(=O)Cc1ccc(C(=O)N2CCN(C(=O)c3ccco3)CC2)o1", "note": "(centres undefined)", "inhibition": -1.05}, {"smiles": "Cc1cnc(CNC(=O)CC2C(=O)NCCN2Cc2ccccc2C(F)(F)F)cn1", "note": "(centres undefined)", "inhibition": -0.319}, {"smiles": "O=c1[nH]c(SCc2cccc(Cl)c2)nc2ccccc12", "inhibition": 2.3}, {"smiles": "Cc1cc(N)n(Cc2ccc(Cl)cc2)n1", "inhibition": -1.76}, {"smiles": "CCNC(=S)NNC(=O)c1ccncc1", "inhibition": -1.76}, {"smiles": "Fc1ccc(N2CCN(c3nc(CN4CCOCC4)nc4scc(-c5ccccc5)c34)CC2)cc1", "inhibition": -2.29}, {"smiles": "C=CCOC(=O)C1=C(C)NC(C)=C(C(=O)OCC=C)C1c1cn(-c2ccccc2)nc1-c1ccco1", "inhibition": 2.24}, {"smiles": "CN(C)c1ccc(S(=O)(=O)N2CCC(Cc3ccccc3)CC2)cn1", "inhibition": -0.623}, {"smiles": "COc1ccc(OC)c(S(=O)(=O)N2CCN(Cc3ccccc3)CC2)c1", "inhibition": -0.0908}, {"smiles": "CCOc1cc(N2CCOCC2)c(OCC)cc1NC(=O)c1[nH]c(C)c(C(C)=O)c1C", "inhibition": -2.42}, {"smiles": "CCOc1cc(C(=O)OCC(=O)c2cc(C)n(CC3CCCO3)c2C)ccc1OCC(=O)N1CCOCC1", "note": "(centres undefined)", "inhibition": -2.56}, {"smiles": "CCCN1CCN(C(=O)CCCn2c(C)c3cnn(-c4ccccc4)c(=O)c3c2C)CC1", "inhibition": -2.47}, {"smiles": "Cc1ccc([C@H]2C(C(=O)O)=CC[C@@H](c3cccc(C)c3)N2S(=O)(=O)c2ccc(C)cc2)cc1", "inhibition": -2.73}, {"smiles": "CCS(=O)(=O)N1CCC(C(=O)NCc2ccc(OC)cc2OC)CC1", "inhibition": 0.281}, {"smiles": "OCCN(Cc1ccccc1)CC(O)COc1ccc2c(c1)OCO2", "note": "(centres undefined)", "inhibition": 0.0346}, {"smiles": "CCN(c1ccccc1)S(=O)(=O)c1ccc(NC(=O)c2ccco2)cc1", "inhibition": -2.76}, {"smiles": "O=C1NC(CCc2ccccc2)C(=O)N1Cc1ccccc1Cl", "note": "(centres undefined)", "inhibition": 5}, {"smiles": "Cc1cc(C)n2nc(CNS(=O)(=O)c3ccc(F)c(C)c3)nc2n1", "inhibition": -1.56}, {"smiles": "Cc1ccc(S(=O)(=O)N2CCOCC2)cc1NC(=O)CSc1nc(N)cc(N)n1", "inhibition": -3.34}, {"smiles": "COc1cc(CCC(=O)OCC(=O)NCc2ccccc2)cc(OC)c1OC", "inhibition": 0.19}, {"smiles": "CNC(=O)[C@@H]1CCC(=O)N1", "inhibition": -2.39}, {"smiles": "COc1ccc(C(=O)OCC(=O)N(C)C2CCS(=O)(=O)C2)cc1S(=O)(=O)N(C)Cc1ccccc1", "note": "(centres undefined)", "inhibition": 0.424}, {"smiles": "CCc1ccc(NC(=O)Cn2cnc([N+](=O)[O-])c2)cc1", "inhibition": -1.53}, {"smiles": "CCCS(=O)(=O)c1ccc(COC(=O)Cc2ccc([N+](=O)[O-])cc2)cc1", "inhibition": -2.02}]}]}
